Drawing on PubChem BioAssay AID488890 (Southern Research Specialized Biocontainment Screening …, 2010), this text covers inhibition for 76 molecules.

Hit rate of the full screen: of about 320,000 compounds, about 1,300 (0.41%) were called active. Roughly 3% stayed inconclusive and do not appear here. The rule behind the calls is not given here. The list is a sample of the results. Results with a measured potency or affinity are listed apart.

A short description of this assay: growth inhibition of non-replicating M. tuberculosis (AID 488890).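 Note: plate controls were DMSO cells for no effect and high antibiotic wells for full effect.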 To be noted: Mycobacterium tuberculosis non-replicating, at 25 µM, stronger effect = higher value.
With `O=C(NCc1cccs1)C1CCCCC1`, the inhibition (in general, the relative decrease from the control value, in per cent) turned out to be 54%. As for `O=C(NCc1cccs1)C12CC3CC(CC(C3)C1)C2`, the inhibition was 26.9%. With `O=C(NCCCCNC(=O)c1cccs1)c1cccs1`, the inhibition was -0.35%. Turning to `O=C(CC1CCCCC1)NCc1ccc(Cl)cc1`, the inhibition worked out at 11%. The figure for `O=C(NCc1cccs1)C1CC1` is -9.67%. For `O=C(NCCCNC(=O)c1cccs1)c1cccs1`, the inhibition was -16.1%. For the molecule `O=C(CC1CCCCC1)NCc1ccccc1Cl`, the inhibition worked out at 33%. For `O=C(CCCCC(=O)NCc1cccs1)NCc1cccs1`, the inhibition was 1.23%. As to `COc1ccc(C(CNC(=O)c2ccccc2SC)N(C)C)cc1` (stereo unspecified), the inhibition was -4.14%. In the case of `CCCCN(C(=O)CSc1nnc(-c2ccccc2)n1C)c1c(N)n(Cc2ccccc2)c(=O)[nH]c1=O`, the inhibition was 8.96%.

With `Cc1nc2sc(C)c(C)c2c(=O)[nH]1`, the inhibition stood at 3.35%. On to `COc1cc(CN2CCNCC2)cc(OC)c1OC`, for which the inhibition was -14.6%. Regarding `COC(=O)c1ccc(NC(=O)COc2ccc(S(=O)(=O)NC(C)(C)C)cc2)cc1`, the inhibition is -11.9%. On to `CC(NC(=O)CN1C(=O)NC2(CCc3ccccc32)C1=O)c1ccccc1` (stereo unspecified), for which the inhibition came to 15.4%. On to `CNNC(=S)Nc1ccc(Cl)cc1`, for which the inhibition is -0.3%. For `Cc1nnc(NC(=O)CSc2n[nH]c(-c3ccccc3C)n2)s1`, the inhibition was determined as 5.17%. To `CC(=O)Nc1cccc(NC(=O)c2ccc(Br)cc2)c1` belongs -8.54%; to `CC(=O)/C(=N/Nc1ccccc1C)N1CCOCC1`, 9.51%. With `O=C(O)CCC(=O)Nc1ccc(Br)cn1`, the inhibition is -12.1%. In the case of `O=C(CC1CCCCC1)NCc1ccccn1`, the inhibition came to 69.6%. Take `O=C(CC1CCCCC1)NCc1ccc(F)cc1`: the inhibition turned out to be 55.7%.

In the case of `O=C(CCC1CCCCC1)NCc1ccccn1`, the inhibition was 79.4%.

On to `O=C(CCC1CCCCC1)NCc1ccncc1`, for which the inhibition turned out to be 29%. To `O=C(CCC1CCCC1)Nc1ccc([N+](=O)[O-])cn1` belongs 67.7%; to `O=C(CN1C(=O)NC2(CCCc3ccccc32)C1=O)N1CCCCC1` (stereo unspecified), 6.72%; to `Nc1ccc(Br)cc1C(=O)c1ccccc1`, 53.2%.

With `CCN(CC(=O)Nc1c(F)cccc1F)C(=O)CCCc1c[nH]c2ccccc12`, the inhibition is -0.99%. To `COc1cc(C(=O)OCC2CC(c3ccccc3)=NO2)cc(OC)c1OC` (stereo unspecified) belongs 3.53%; to `CCOC(=O)c1cc(-c2ccccc2)n(CC2CC(c3ccc(OC)cc3)=NO2)n1` (stereo unspecified), 0.81%. To `CC(=O)c1cc(NC(=O)c2ccccc2)c(=O)oc1C` belongs 54.9%; to `Cc1oc(=O)c(NC(=O)c2ccccc2)cc1C(N)=O`, -8.22%. In the case of `N/C(=N\OC(=O)c1ccc2ccccc2c1)c1ccccn1`, the inhibition is 15.8%. Consider `COc1cccc(NC(=O)C(C)N2C(=O)c3ccccc3S2(=O)=O)c1` (stereo unspecified), for which the inhibition was -2.17%. Consider `COc1ccc(-c2c([C@H]3[C@H]4C=CC[C@@H](C)[C@@H]4C(=O)N3Cc3ccccc3)ccc3ccccc23)cc1OC`, for which the inhibition came to 60.8%. As for `Cc1cc(N/N=C/c2ccc(F)cc2)nc(NCc2ccccc2)n1`, the inhibition was 60.8%. Consider `COc1ccc(/C=N/Nc2cc(C)nc(N)n2)cc1`, for which the inhibition was found to be 27.6%.

As for `Cc1ccc(/C=N/Nc2cc(C)nc(N3CCOCC3)n2)cc1`, the inhibition amounted to 5.46%. To `COc1ccc(/C=N/Nc2cc(C)nc(N3CCOCC3)n2)cc1` belongs -21.2%; to `O=C(O)CC(NC(=O)c1cccc(F)c1)c1ccc(OC2CCCC2)cc1` (stereo unspecified), -8.15%; to `CCCCC(=O)Nc1ccc(C(=O)c2ccccc2)cc1`, -5.55%. Turning to `CCn1cc(CNC(=S)Nc2cccc(Cl)c2C)cn1`, the inhibition was 72.5%. To `C/C=C\C(=O)Nc1cccc(C2=NOC3(C2)C[C@@H](C(N)=O)N(C(=O)C2(C)CC2)C3)c1` (stereo partly specified) belongs 2.93%; to `CC(=O)Nc1ccc(NC(=O)CN(C)S(=O)(=O)c2ccc3nc(C)sc3c2)cc1`, 6.18%; to `COc1ccc(OC)c2sc(NC(=O)CCSc3ccccc3)nc12`, 14.7%. `CCC(=O)Nc1nc2c(OC)ccc(C)c2s1`: the inhibition was -15%. With `COc1ccc(CNC(=O)C(=O)NCC2OCCN2S(=O)(=O)c2ccc3c(c2)OCCO3)cc1` (stereo unspecified), the inhibition is -1.2%. Take `CCOc1ccc(NC(=O)CCNS(=O)(=O)c2ccc3c(c2)CC(C)N3C(C)=O)cc1` (stereo unspecified): the inhibition is -1.02%. The figure for `CCOC(=O)C1CCN(Cc2ccc(OCc3ccccc3)c(OC)c2)CC1` is 6.11%. With `CC1=CN2C(=N)/C(=C/c3ccc(Sc4ccc(C)cc4)o3)C(=O)N=C2S1`, the inhibition was -10.5%. On to `CCN1C(=O)N/C(=C/c2ccc(Sc3ccc(C)cc3)o2)C1=O`, for which the inhibition was determined as 39.1%. `Cc1ccc(N2NC(=O)/C(=C/c3ccc(-c4ccc(Cl)c(C(=O)O)c4)o3)C2=O)cc1`: the inhibition was 26.2%. Consider `O=C1NN(c2ccccc2)C(=O)/C1=C/c1ccc(-c2ccc(C(=O)O)cc2)o1`, for which the inhibition was 37.2%. To `CCN(CC)C(=O)COc1ccc(-c2ccccc2)cc1` belongs 37.2%; to `CC(C)C(C)NC(=O)COc1ccc(-c2ccccc2)cc1` (stereo unspecified), -4.32%; to `CC(NC(=O)COc1ccc(Br)cc1)C1CCCO1` (stereo unspecified), 0.437%. Turning to `COc1ccc(CCC(=O)NC(C)C2CCCO2)cc1` (stereo unspecified), the inhibition is -3.51%. To `CCC(CC)n1[nH]c(=O)c2c(C)cc(C)nc21` belongs -4.61%; to `CCCc1nc(SCC(=O)NC2CC2)c2c(C)c(C)sc2n1`, 6%. In the case of `CC[C@@]12C(=O)N(c3cccc(Br)c3)C(=O)N1[C@H](c1cccc(C)c1)[C@@H]1C(=O)N(Cc3ccccc3)C(=O)[C@@H]12`, the inhibition was 23.5%. On to `O=C(c1ncc[nH]1)c1cccs1`, for which the inhibition is -0.79%. Consider `CCOC(=O)C1CCCN(Cc2ccccc2Cl)C1` (stereo unspecified), for which the inhibition is 21.6%. As to `CC(NCc1cccc(OCc2ccccc2)c1)C(O)c1ccccc1` (stereo unspecified), the inhibition was 63.5%.

Turning to `CC(NCc1ccc(Cl)cc1)C(O)c1ccccc1` (stereo unspecified), the inhibition is 12.6%. The figure for `Cn1c(Cc2ccccc2)nnc1SCc1ccc(C(=O)O)cc1` is -12%; for `CCOC(=O)c1c(C)n(OC)c2ccc3c(no[n+]3[O-])c12` it is -0.23%. The figure for `COn1c2c(c3c4no[n+]([O-])c4ccc31)CCCC2` is -5.21%.

Consider `CCCCC(=O)Nc1c2c(nn1-c1cccc(C)c1C)CS(=O)(=O)C2`, for which the inhibition was -2.3%.

With `COc1cc(C(=O)NCc2ccccn2)ccc1OCc1c(C)noc1C`, the inhibition was -3.19%. For `O=C1N(CCCCN2C(=O)C3(OCCO3)c3ccccc32)c2ccccc2C12OCCO2`, the inhibition was 5.68%.

`C=CCN1C(=O)C2(OCCCO2)c2ccccc21`: the inhibition worked out at 11.8%. Turning to `C=CCN1C(=O)C2(NC(=O)c3ccccc3N2)c2ccccc21` (stereo unspecified), the inhibition was -5.15%.

For `O=C1N(CCCN2C(=O)C3(OCCO3)c3ccccc32)c2ccccc2C12OCCO2`, the inhibition stood at 0.91%. For `COc1ccccc1C(=O)N1CCN(C2CCN(Cc3ccccc3)CC2)CC1`, the inhibition is -21.9%. To `COc1ccc(OC(C)C(=O)NC(C)c2ccccc2)cc1` (stereo unspecified) belongs -7.62%; to `O=C1CCCC(O)=C1C=Nc1cccc(C(F)(F)F)c1`, -1.35%.

Consider `O=C1CCCC(O)=C1C=Nc1ccc(O)cc1`, for which the inhibition turned out to be 17.3%.
